HT1080-NT tox: kills 2HG-producing HT-1080-NT fibrosarcoma cells; 360,000 compounds, 1.6% hits; HT-1080-NT fibrosarcoma viability, CellTiter-Glo ATP luminescence, 48 h; Potency, µM (top dose mostly 46.1 µM), for inactives: at the top dose activity, negative = less viability, usual class: cytotoxic;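 further: NT is the 2HG producing partner of a matched IDH1 knockdown line; 0% = DMSO-treated cells and -100% = media-only wells without cells; nearly all actives have a fitted effect of over 55% in size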
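Compounds were tested in concentration-response format on HT-1080-NT cells for 48 hours at 37 degrees C. Cell viability came from CellTiter-Glo luminescence; curves were classified by r2, response magnitude and activity.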
KB-V1 MDR tox: kills drug-selected multidrug resistant KB-V1 cells | 400,000 compounds, 3.4% hits | KB-V1 MDR cells viability, CellTiter-Glo, 72 h | Potency, µM (doses to about 46.1 µM), usual class: cytotoxic; further: on the % scale 0 is the no-effect control and ±100 the full control effect; nearly all actives have a fitted effect of over 60% in size
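In this primary screen, KB-V1 cells overexpressing P-gp are incubated with library compounds (lowest to highest concentration) for 72 h at 37 degrees C before a luminescent ATP viability read.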
HT1080 IDH1KD tx: HT-1080 IDH1 knockdown cell toxicity (counter line); AID 686971; Potency, µM (doses to about 46.1 µM), inactives show top-dose activity, negative = toxicity, most hits filed as cytotoxic; 360,000 compounds, 2% hits; HT-1080 IDH1 knockdown viability, ATP luminescence, 48 h;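 further: 0% = DMSO wells and -100% = cell-free medium wells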
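In this qHTS, HT-1080 cells depleted of IDH1 are exposed for 48 h at 37 °C to compound titrations. Toxicity is scored from CellTiter-Glo luminescence, with DMSO as full viability and medium alone as none.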
SW480 rereplic: induces DNA re-replication in SW480 colon adenocarcinoma cells. 340,000 compounds, 1.8% hits. Potency, µM (highest dose often 46.1 µM), without a hit: at the top dose re-replication activation, most hits filed as activators. AID 624297. SW480 DNA re-replication, Hoechst DNA content imaging, 48 h; further: % of control where 0% means no effect; nearly all actives have a fitted effect of over 55% in size
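Treated cells incubate 48 hr (37 C, 5% CO2), are stained 40 min with Hoechst, and nuclear fluorescence is enumerated; a rise in nuclei with high DNA signal marks re-replication.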
MCF10A rereplic: induces DNA re-replication in MCF 10a normal breast cells; MCF 10A DNA re-replication, Hoechst nuclear intensity, 48 h; Potency, µM (series often up to 46.1 µM), for inactives: top-dose activity, positive = re-replication, usual class: activators; 350,000 compounds, 2.9% hits; AID 624296; further: % of control where 0% means no effect; nearly all actives have a fitted effect of over 50% in size
KB-3-1 cytotox: KB-3-1 parental cell cytotoxicity; KB-3-1 viability, CellTiter-Glo ATP luminescence, 72 h; Potency, µM (titrated, usually from 46.1 µM), usual class: cytotoxic; 400,000 compounds, 1.4% hits; AID 1347075; further: on the % scale 0 is the no-effect control and ±100 the full control effect; nearly all actives have a fitted effect of over 60% in size
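Luminescent ATP read-out (CellTiter-Glo) measures survival of drug-naive KB-3-1 cells after 72 h compound exposure at 37 °C. Titration series was screened from lowest to highest concentration, with DMSO vehicle plates as background controls.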
An asterisk follows results filed as active; ! = a repeat was not active; [ ] = another dose, or the depositor's remark. An excerpt weighted towards active compounds, which were near 7.9% of everything screened. The call rests on the fitted dose curve; in most records, active means well fitted curve in the direction sought with a large enough effect; inconclusive means small, poorly fitted or top-dose-only effect, or another doubt; inactive means no such curve, though single readings can be large; an effect the other way counts as inactive or inconclusive. Potency means the concentration at half of the fitted maximal effect.

For CCOC(=O)c1cccc(NC(=O)CCn2c(-c3ccc(F)cc3)cc(C(=O)OCC)c2C)c1 the results were KB-V1 MDR tox inconclusive and KB-3-1 cytotox inactive.
`O=C(NCc1ccco1)c1ccc2c(c1)N(Cc1ccc(Cl)cc1)C(=O)c1ccccc1S2=O` (stereo not given) gave KB-V1 MDR tox inactive and KB-3-1 cytotox inactive.
`CCCCC[C@H]1CN(CCc2ccccc2)C(=O)[C@@H]1CC(=O)NCc1ccc(OC)cc1` gave HT1080-NT tox -4%, KB-V1 MDR tox 18µM*!, HT1080 IDH1KD tx -3%, SW480 rereplic 5%[9.22 µM], MCF10A rereplic 23% and KB-3-1 cytotox inconclusive.
`N#Cc1ccc(-c2nc3ccc(Br)cc3c(=O)n2O)cc1` gave HT1080-NT tox 1%, KB-V1 MDR tox inactive, HT1080 IDH1KD tx 10%, SW480 rereplic -4%, MCF10A rereplic 1% and KB-3-1 cytotox inconclusive.
O=C(Nc1ccc(OC(F)F)cc1)c1nc(S(=O)(=O)Cc2ccccc2F)ncc1Cl was read as KB-V1 MDR tox inactive and KB-3-1 cytotox inconclusive.
CCN1C(=O)c2cccc3c(S(=O)(=O)Nc4ccccc4OC)ccc1c23 was read as HT1080-NT tox -1%, KB-V1 MDR tox 16µM*, HT1080 IDH1KD tx -11%, SW480 rereplic 1%, MCF10A rereplic inconclusive and KB-3-1 cytotox inconclusive.
`CCc1nc(SCC(=O)Nc2ccc3c(c2)OCCO3)c2oc3ccccc3c2n1` gave HT1080-NT tox 2%, KB-V1 MDR tox 21µM*, HT1080 IDH1KD tx 0%, SW480 rereplic 1%, MCF10A rereplic 23µM* and KB-3-1 cytotox inconclusive.
`CCOc1ccc(S(=O)(=O)N/N=C2/CC(c3ccccc3)Oc3ccccc32)cc1` (stereo not given) gave HT1080-NT tox -5%, KB-V1 MDR tox 18µM*, HT1080 IDH1KD tx -23%, SW480 rereplic 9%, MCF10A rereplic 8% and KB-3-1 cytotox inconclusive.
`Cn1c(=O)[nH]c2cc(-c3noc(-c4ccc(C#N)cc4)n3)ccc21` gave KB-V1 MDR tox inconclusive and KB-3-1 cytotox inactive.
Screening Cc1ccc(C(=O)N/N=C\c2ccc(-c3ccc(Cl)c(Cl)c3)o2)cn1 returned HT1080-NT tox 16µM*, KB-V1 MDR tox inactive, HT1080 IDH1KD tx 18µM*, SW480 rereplic inconclusive, MCF10A rereplic inconclusive and KB-3-1 cytotox inactive.
For COc1ccc2cc(-c3ccccc3)ncc2c1 the results were HT1080-NT tox 5%, KB-V1 MDR tox inactive, HT1080 IDH1KD tx 15%, SW480 rereplic 4%, MCF10A rereplic -34% and KB-3-1 cytotox inactive.
Screening c1ccc(NCc2cccnc2)cc1 returned HT1080-NT tox -5%, KB-V1 MDR tox inactive, HT1080 IDH1KD tx 0%, SW480 rereplic -4%, MCF10A rereplic -5% and KB-3-1 cytotox inactive.
For COc1ccc(Cn2ccc3nc(C)c(C(=O)N4CCN(c5cccc(OC)c5)CC4)cc3c2=O)cc1 the results were KB-V1 MDR tox inactive and KB-3-1 cytotox inactive.
Screening Cc1[nH]c2ccccc2c1CCNC(=O)c1ccc2c(c1[N+](=O)[O-])C(=O)c1ccccc1C2=O returned HT1080-NT tox -17%, KB-V1 MDR tox 16µM*, HT1080 IDH1KD tx inconclusive, SW480 rereplic inconclusive, MCF10A rereplic inconclusive and KB-3-1 cytotox inactive.
`COc1ccc(-n2nc(C(=O)N3CCCCC3C)c3c4ccccc4n(C)c3c2=O)cc1Cl` (stereo not given) gave KB-V1 MDR tox inactive and KB-3-1 cytotox inactive.
For Cc1[nH]n(-c2ccccc2)c(=O)c1C(=O)c1ccccc1 the results were HT1080-NT tox -22%, KB-V1 MDR tox inconclusive, HT1080 IDH1KD tx inconclusive, SW480 rereplic -136%, MCF10A rereplic inconclusive and KB-3-1 cytotox inconclusive.
`Cc1nc(N/N=C/c2ccccn2)sc1C` gave HT1080-NT tox 13µM*, KB-V1 MDR tox inconclusive, HT1080 IDH1KD tx 15µM*, SW480 rereplic 21µM*, MCF10A rereplic inconclusive and KB-3-1 cytotox 26µM*.
Screening CC(C)C[C@@H](NC(=O)[C@@H](Cc1ccccc1)NC(=O)c1cnccn1)B(O)O returned SW480 rereplic 0.0042µM* and MCF10A rereplic 57%.
COc1cc(NS(=O)(=O)c2ccc(Br)cc2)c(OC)cc1NC(=O)c1ccco1 was read as HT1080-NT tox -2%, KB-V1 MDR tox 8.2µM*, HT1080 IDH1KD tx 0%, SW480 rereplic 6%, MCF10A rereplic -1% and KB-3-1 cytotox inactive.
Screening Cc1cccc(NC(=O)c2ccc(N(Cc3ccccc3)S(C)(=O)=O)cc2)c1 returned KB-V1 MDR tox inconclusive and KB-3-1 cytotox inactive.
`CCNC(=O)CN(CCc1ccccc1)S(=O)(=O)c1ccc(OC)cc1` gave HT1080-NT tox -6%, KB-V1 MDR tox 21µM*, HT1080 IDH1KD tx 10%, SW480 rereplic -6%, MCF10A rereplic -3% and KB-3-1 cytotox inactive.
Screening CCOC(=O)c1cccc(NC(=O)/C=C/c2ccc3c(c2)OCO3)c1 returned HT1080-NT tox inconclusive, KB-V1 MDR tox inconclusive, HT1080 IDH1KD tx inconclusive, SW480 rereplic 3%, MCF10A rereplic 9.2µM* and KB-3-1 cytotox 10µM*.
Cc1cccc(-c2noc(-c3ccccc3OCC(=O)Nc3ccc([N+](=O)[O-])cc3)n2)c1 was read as KB-V1 MDR tox inactive and KB-3-1 cytotox inactive.
CC(O)(c1cccc(F)c1)c1nc(-c2ccc(S(C)(=O)=O)cc2)cs1 (stereo not given) was read as HT1080-NT tox -9%, KB-V1 MDR tox inactive, HT1080 IDH1KD tx -21% and KB-3-1 cytotox inactive.
CCOCCCNC(=O)c1ccc2c(c1)N(CC)C(=O)c1ccccc1S2=O (stereo not given) was read as HT1080-NT tox -12%, KB-V1 MDR tox 18µM*, HT1080 IDH1KD tx -27%, SW480 rereplic 5%, MCF10A rereplic 6% and KB-3-1 cytotox inconclusive.
`Nc1c2c(nc3sc4c(c13)CCCC4)-c1ccccc1CC2` gave HT1080-NT tox inconclusive, KB-V1 MDR tox inconclusive, HT1080 IDH1KD tx 18µM*, SW480 rereplic -6%, MCF10A rereplic inconclusive and KB-3-1 cytotox inconclusive.
`CCOc1ccc(OCc2ccc(C(=O)NCc3ccncc3)o2)cc1` gave HT1080-NT tox -15%, KB-V1 MDR tox inconclusive, HT1080 IDH1KD tx 3%, SW480 rereplic -2%, MCF10A rereplic 18µM* and KB-3-1 cytotox inactive.

High-throughput results as filed in PubChem.
